CYP2C9 inh = inhibitors of human CYP2C9; 20% of 96,000 active; CYP2C9 Supersomes, luciferin-H conversion, luminescence; P11712; inhibition, % at 5 µM; AID 777;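 active = blocking of liver enzyme CYP2C9 beyond about 50% at 5 µM, limit read from the data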
CYP2C19 inh = blocks human cytochrome P450 2C19; 21% of 96,000 active; inhibition, % at 5 µM; CYP2C19 Supersomes, luciferin-H EGE luminescence, 30 min;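 active = CYP2C19 inhibition above a set limit at 5 µM in the primary screen, cut at about 50% in these data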;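 note: plate controls were negative control wells for no effect and 2.5 mM tranylcypromine positive control for full effect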
D1 mod = D1 dopamine receptor (human) allosteric modulation. 5.9% of 58,000 active. B-score at 10 µM. HEK293 D1, CRE-luciferase, dopamine EC30 potentiation; actives deviate in either direction;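 active = luminescence count or its row- and column-corrected plate score outside the 99.7% band of the plate's sample wells, on either side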
Target sequence (P21728 whole entry, looked up): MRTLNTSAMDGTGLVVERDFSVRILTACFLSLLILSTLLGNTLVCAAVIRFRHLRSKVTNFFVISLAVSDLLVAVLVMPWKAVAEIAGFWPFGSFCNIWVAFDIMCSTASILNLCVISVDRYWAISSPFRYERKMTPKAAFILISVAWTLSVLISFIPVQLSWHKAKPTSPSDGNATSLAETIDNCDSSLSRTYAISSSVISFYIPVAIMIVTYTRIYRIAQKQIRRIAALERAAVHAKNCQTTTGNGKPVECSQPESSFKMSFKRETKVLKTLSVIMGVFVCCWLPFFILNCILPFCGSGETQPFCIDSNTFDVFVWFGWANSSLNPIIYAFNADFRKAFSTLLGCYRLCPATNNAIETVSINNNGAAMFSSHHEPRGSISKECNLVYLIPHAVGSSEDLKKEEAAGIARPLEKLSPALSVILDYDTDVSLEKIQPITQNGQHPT
CYP2C19 activ = activators of human cytochrome P450 2C19; P33261; recombinant CYP2C19, luciferin-H EGE luminescence; active compounds read high; 0 = fully inhibited enzyme, 1 = untreated enzyme; activation factor at 5 µM; 96,000 tested, under 10 active; AID 1025;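 active = activation factor of at least 2 at 5 µM in the primary screen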;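 note: 0 = wells with 2.5 mM tranylcypromine and 1 = vehicle-only wells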
CYP2C9 act = increases human cytochrome P450 2C9 activity. activation factor at 5 µM. recombinant CYP2C9, luciferin-H conversion, luminescence; active compounds read high; factor 1 = untreated enzyme, 0 = blocked. 1.4% of 96,000 active;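 active = activation factor of 2 or more for CYP2C9 at a 5 µM dose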;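 note: 0 = sulfaphenazole-blocked wells and 1 = vehicle-only wells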
hDAT+cocaine = modulates human dopamine transporter uptake under cocaine | B-score at 10 µM | Q01959 | 1.3% of 110,000 active | LLC-PK1 hDAT cells, [14C]-dopamine uptake with cocaine IC80; actives deviate in either direction;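 active = Z score or B-score, a plate-position-corrected score, falls beyond the plate's 99.7% confidence bounds, in either direction; inactive = both scores lie inside the 99.7% bounds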;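 note: scored against the spread of the other compound wells on the same plate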
Active calls of the source: *; x = no result shown. The list is not random: actives were taken first. Their share in the collection is about 28%.

SMILES | CYP2C9 inh | CYP2C19 inh | D1 mod | CYP2C19 activ | CYP2C9 act | hDAT+cocaine
C=C1CCN([C@@H](CC(C)C)C(=O)NCc2ccco2)S(=O)(=O)c2ccccc21 | x | x | x | x | x | 0.17
CCOC(=O)N1CCN(C(=O)c2oc3ccc(S(=O)(=O)N4CCCCCC4)cc3c2C)CC1 | 73* | 80* | -0.74 | 0.2 | 0.3 | -8.1*
CCCN1C(=O)SC(CC(=O)Nc2ccccc2)C1=O (stereo not drawn) | 50* | 89* | x | 0.1 | 0.5 | -1.2
CC1=C(C(=O)OCC2CCCO2)C(c2ccncc2)C2=C(CC(C)(C)CC2=O)N1 (stereo not drawn) | 22 | 57* | -0.67 | 0.4 | 0.8 | 0.28
CCS(=O)(=O)N1CCN(c2ccc([N+](=O)[O-])c(NCc3ccccc3)c2)CC1 | 21 | 7 | x | 0.9 | 0.8 | -1.5
CCn1cc(C(=O)NCC2CCCO2)c(=O)c2cc(S(=O)(=O)N(C)C3CCCCC3)ccc21 (stereo not drawn) | 61* | 22 | 0.21 | 0.8 | 0.4 | 2.2
CCC(C)N(NC(C)=O)c1nc(Cl)nc(NC(C)C)n1 (stereo not drawn) | 2 | -5 | x | 1 | 1 | -0.18
CNC(=O)CN(c1ccc2c(c1)OCCO2)S(C)(=O)=O | -33 | -6 | x | 1.1 | 1.3 | 0.8
O=C(Cn1cnc2c(nnn2Cc2ccc(F)cc2)c1=O)NCC1CCCO1 (stereo not drawn) | x | x | -0.22 | x | x | 0.4
CCCNc1cc(C)oc(=O)c1C(=O)CCC | -100 | 25 | x | 0.8 | 2* | -1.1
Cc1ccc(Cn2ccc(NC(=O)c3cc(C)on3)n2)cc1 | 62* | 70* | x | 0.3 | 0.4 | 0.42
COC(=O)C(C)(C(=O)OC)c1ccccc1[N+](=O)[O-] | 7 | 8 | x | 0.9 | 0.9 | 1.2
Cc1ccc2c(c1)[C@H]1OCC[C@H]1[C@@H](c1ccncc1)N2 | 84* | 100* | x | 0 | 0.2 | -0.0018
O=C(N/N=C/c1ccccc1Cl)c1cccc(F)c1 | 29 | 44 | x | 0.6 | 0.7 | -0.17
O=C(CC(c1ccccc1)c1ccccc1)Nc1ncn[nH]1 | 83* | 50* | x | 0.5 | 0.2 | -0.0033
O=S(Cc1ccc(Cl)cc1)CC(O)(c1ccccc1)c1ccccc1 (stereo not drawn) | 36 | 80* | x | 0.2 | 0.6 | -0.7
c1ccc(-n2c(SCc3nc(-c4cccs4)no3)nnc2-c2ccco2)cc1 | 92* | 43 | 2.7 | 0.6 | 0.1 | 0.18
COc1ccc(CCNC(=O)c2c(C)noc2C)cc1 | 12 | 14 | x | 0.9 | 0.9 | 0.17
C=C(C)Cn1c(N2CCC(Cc3ccccc3)CC2)nc2c1c(=O)[nH]c(=O)n2C | x | x | 0.053 | x | x | x
CCCCCn1c(N2CCC(Cc3ccccc3)CC2)nc2c1c(=O)[nH]c(=O)n2C | x | x | -0.89 | x | x | 1.6
CC1(C)NC(=O)N(CCOc2ccc3c(c2)CCC3)C1=O | 21 | 72* | -1.5 | 0.3 | 0.8 | 1.1
O=C(Nc1cccnc1)C1COc2ccccc2O1 (stereo not drawn) | 23 | 62* | x | 0.4 | 0.8 | -1.2
COc1ccc(S(=O)(=O)Nc2ccccc2C(=O)NCc2ccco2)cc1 | -7 | 62* | 0.037 | 0.4 | 1.1 | -0.074
CCc1[nH]nc2c1C(c1ccsc1)C(C#N)=C(N)O2 (stereo not drawn) | x | x | x | x | x | -0.32
C[C@H](C(=O)C=[N+]=[N-])N1C(=O)c2ccccc2C1=O | -10 | 1 | -0.096 | 1 | 1.1 | -7.1*
SMILES | CYP2C9 inh | CYP2C19 inh | D1 mod | CYP2C19 activ | CYP2C9 act | hDAT+cocaine
CCOC(=O)C(NC(=O)CC)(N1CCc2ccccc2C1)C(F)(F)F (stereo not drawn) | 56* | 22 | x | 0.8 | 0.4 | -1.7
O=C(Nc1cnn(C23CC4CC(CC(C4)C2)C3)c1)c1cnn2c(C(F)(F)F)cc(-c3ccco3)nc12 | 78* | 65* | 0.12 | 0.4 | 0.2 | 0.97
Cc1ccc(Cn2ccc(NC(=O)CCSc3nc(-c4ccco4)cc(C(F)(F)F)n3)n2)cc1 | 93* | 81* | -0.012 | 0.2 | 0.1 | 0.0076
CC(=O)N1CC2(C)CN(C(C)=O)CC(C)(C1)C2O (stereo not drawn) | -19 | 4 | -0.15 | 1 | 1.2 | x
COC(=O)C1=C(N)Oc2cc(C)[nH]c(=O)c2C1c1cccnc1 (stereo not drawn) | 12 | 16 | x | 0.8 | 0.9 | 0.043
Cc1ccc(CNC(=O)C2CC3Cn4c(nc5cc6ccccc6cc54)C3N2C)o1 (stereo not drawn) | x | x | x | x | x | 1
CCCCNc1cc(C)oc(=O)c1C(C)=O | -14 | -12 | 1.2 | 1.1 | 1.1 | -0.31
Cc1noc(C)c1C(=O)NCCCc1ccccc1 | 53* | 53* | -0.62 | 0.5 | 0.5 | -0.42
COc1cccc(N2C(=O)Nc3ccccc3C2(O)C(=O)NCc2ccc3c(c2)OCO3)c1 (stereo not drawn) | 9 | 61* | 0.12 | 0.4 | 0.9 | 0.11
CC1C2Cn3c(nc4ccccc43)C1N(C(C)C)O2 (stereo not drawn) | x | x | x | x | x | -0.21
CCSc1nnc(NC(=O)c2csc3c2CCC(C)C3)s1 (stereo not drawn) | 82* | -20 | x | 1.2 | 0.2 | -0.55
Cc1cccc(CCNC(=O)C2CCCN(S(=O)(=O)c3cnc[nH]3)C2)c1 (stereo not drawn) | 77* | 92* | -0.27 | 0.1 | 0.2 | -0.031
C=C(C)C(=O)Nc1cccc(C2=NOC3(C2)C[C@H](C(N)=O)N(C(=O)COc2ccc(Cl)cc2)C3)c1 (stereo partly drawn) | x | x | x | x | x | -0.64
Cc1cnc(NC(=O)CSc2nnc(-c3ccncc3)n2C2CCCCC2)s1 | 44 | 76* | 0.87 | 0.2 | 0.6 | 1.1
CCCC1=C(C(=O)OCC)C(c2cccs2)C(C#N)=C(N)O1 (stereo not drawn) | 67* | 79* | x | 0.2 | 0.3 | 0.022
Cc1nc(SCC(=O)N2CCCc3ccccc32)c2oc3ccccc3c2n1 | -3 | -5 | 0.1 | 1.1 | 1 | -0.57
CN(C(=O)OC(C)(C)C)c1ccc(-c2nc3ccccc3s2)cc1 | x | x | x | x | x | -0.22
CCCS(=O)(=O)N1CCCC(C(=O)NCCN(C)Cc2ccccc2)C1 (stereo not drawn) | 12 | 11 | 1.2 | 0.9 | 0.9 | -1.2
N#CCCN/N=C(/Cc1nc2ccccc2[nH]1)c1ccc(Cl)cc1 | 75* | 98* | x | 0 | 0.2 | 1.5
CC(C)N(C)C1CCN(C(=O)Nc2ccc(Cl)c(Cl)c2)CC1 | -18 | -19 | -0.69 | 1.2 | 1.2 | -0.43

Screens deposited in PubChem BioAssay by several laboratories.
